This is an account of results in publication PMC4336329 (PLoS ONE, 2015).

About 14,000 (4.5%) of roughly 310,000 compounds showed an effect of 50% or more. The effect is printed as a negative number. The sample holds strong results, similar compounds and a random draw of the others, so the mix is not that of the screen.
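Also: peak tail current of the secondary pulse compared with the same well before compound.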

The assay deals with human ether-à-go-go-related gene (hERG) potassium channel (human, UniProt Q12809). Description: primary screen, population patch clamp on CHO cells stably expressing hERG; higher = less effect of the substance.
Chain of human ether-à-go-go-related gene (hERG) potassium channel (Q12809 whole entry, looked up): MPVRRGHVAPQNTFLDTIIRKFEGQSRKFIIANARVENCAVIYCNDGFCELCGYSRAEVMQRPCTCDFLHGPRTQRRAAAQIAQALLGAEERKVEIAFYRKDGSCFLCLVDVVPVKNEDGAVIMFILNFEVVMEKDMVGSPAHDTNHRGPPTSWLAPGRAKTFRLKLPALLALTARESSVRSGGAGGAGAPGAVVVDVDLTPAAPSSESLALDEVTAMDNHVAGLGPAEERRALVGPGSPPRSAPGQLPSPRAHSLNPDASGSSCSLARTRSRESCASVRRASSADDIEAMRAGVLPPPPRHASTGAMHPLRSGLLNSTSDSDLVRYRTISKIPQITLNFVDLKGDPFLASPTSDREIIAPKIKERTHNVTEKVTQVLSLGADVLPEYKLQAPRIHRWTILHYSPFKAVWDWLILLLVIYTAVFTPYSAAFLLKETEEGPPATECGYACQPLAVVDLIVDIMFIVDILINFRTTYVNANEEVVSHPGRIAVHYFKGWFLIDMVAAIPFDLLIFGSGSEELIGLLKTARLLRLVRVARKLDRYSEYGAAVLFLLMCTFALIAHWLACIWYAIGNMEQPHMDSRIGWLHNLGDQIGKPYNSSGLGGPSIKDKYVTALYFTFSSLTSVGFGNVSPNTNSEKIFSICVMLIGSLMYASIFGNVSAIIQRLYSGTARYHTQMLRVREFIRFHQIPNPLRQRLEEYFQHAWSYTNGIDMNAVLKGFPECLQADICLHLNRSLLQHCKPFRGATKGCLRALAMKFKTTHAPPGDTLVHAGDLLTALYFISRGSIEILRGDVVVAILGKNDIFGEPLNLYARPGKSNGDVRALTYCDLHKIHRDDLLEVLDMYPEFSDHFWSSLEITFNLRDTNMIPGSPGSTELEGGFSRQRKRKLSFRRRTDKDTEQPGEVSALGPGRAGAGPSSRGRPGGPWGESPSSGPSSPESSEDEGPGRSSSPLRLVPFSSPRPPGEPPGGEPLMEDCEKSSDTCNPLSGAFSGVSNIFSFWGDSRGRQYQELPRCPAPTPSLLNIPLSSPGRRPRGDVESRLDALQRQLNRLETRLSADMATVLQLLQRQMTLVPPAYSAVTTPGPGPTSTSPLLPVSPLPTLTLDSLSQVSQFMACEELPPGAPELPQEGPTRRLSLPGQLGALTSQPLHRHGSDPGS
`O=C1CCCN1CCCNS(=O)(=O)c1ccc(F)cc1F`: the “hERG current change (%, negative = inhibition) at 10uM” value turned out to be 8.77%. Then `Cl.Oc1ccccc1Nc1nc(NCc2ccco2)c2ccccc2n1`, with -29.3%; and `CCN(CC(=O)NCc1cccs1)S(=O)(=O)c1cccc(C(C)=O)c1`, with 0.039%. Then `COc1ccccc1NC(=O)c1ccc(-c2ccccc2[N+](=O)[O-])o1`, with 26.7%.

Regarding `O=C(Cn1cnc2ccccc2c1=O)NC1CCCc2ccccc21` (centres unmarked), the “hERG current change (%, negative = inhibition) at 10uM” value is 6.08%. Then `O=C(CN1CCN(Cc2ccc(F)cc2Cl)C1=O)NCCCN1CCOCC1`, with -2.72%; and `CCC(=O)Nc1cc2c3c(c1)CCC(=O)N3CCC2`, with 1.44%; and `O=C(COC(=O)c1cccnc1)c1ccc(Cl)cc1`, with 4.51%. Then `COc1cc2c(cc1OC)C(c1ccc(Br)cc1)NC(=O)C2` (centres unmarked), with 12.1%; and `Cc1ccc(C(=O)NCC(=O)O)s1`, with 23.8%; and `CC(=O)Nc1ccc(C)cc1`, with 12.2%. The value for `COc1ccccc1N1CCN(C(=O)c2cc(-c3ccc(F)cc3)[nH]c2C)CC1` was -64.5%; that for `CCn1cc(C(=O)NCC2CCCO2)c(=O)c2cc(S(=O)(=O)N3CCCCCC3)ccc21` (centres unmarked) was -51.3%; that for `COc1ccc(N2CCN(C(=O)c3nc4nc(C)cc(C)n4n3)CC2)cc1` was 9.69%. Regarding `O=C(COc1ccc(Cl)cc1Br)NC(=O)NCc1ccccc1`, the “hERG current change (%, negative = inhibition) at 10uM” value was 13.3%. The value for `CC(C)(C)NC(=O)CSC(=Nc1ccc(F)cc1)NC#N` was -72.3%.

Take `CN(C)C(=S)c1ccc2ccccc2n1`: the “hERG current change (%, negative = inhibition) at 10uM” value was 17.1%. With `COc1ccc(O)c(CN2CCCC(C(=O)c3ccccc3SC)C2)c1` (centres unmarked), the “hERG current change (%, negative = inhibition) at 10uM” value is on record as -30.9%.

With `COc1ccccc1NC(=O)c1ccc(NC(=O)COC(=O)CC(NC(=O)c2ccccc2Cl)c2ccccc2)cc1` (centres unmarked), the “hERG current change (%, negative = inhibition) at 10uM” value amounted to 6.73%.

With `CCc1ccc(NC(=O)CSc2nnnn2-c2cccnc2)cc1`, the “hERG current change (%, negative = inhibition) at 10uM” value is on record as -15.4%. Then `Cc1ccccc1-c1nnc(CN2CCN(C(=O)c3ccco3)CC2)o1`, with -14.2%. Then `CC(=O)c1cccc(NC(=O)CSc2ccc(-c3ccccn3)nn2)c1`, with -13.6%. Regarding `Cc1cc(S(=O)(=O)NCCCN2CCOCC2)c(Cl)cc1Cl`, the “hERG current change (%, negative = inhibition) at 10uM” value is on record as -13.1%.

On to `COc1ccc(-n2c(SCC(=O)Nc3cc(C)on3)nc3c(c2=O)SCC3)cc1`, for which the “hERG current change (%, negative = inhibition) at 10uM” value is on record as 12.1%.

As to `CCc1ccc(OCc2nnc(SCC(=O)Nc3cccc(C(=O)N4CCOCC4)c3)o2)cc1`, the “hERG current change (%, negative = inhibition) at 10uM” value is -61.4%. Then `CSc1ccc(CNC(C)C(O)c2ccccc2)cc1.Cl` (centres unmarked), with -51.4%.
